# Assay results from the supplement of paper PMC12282887.
# ± gives the standard deviation of the averaged measurements.
# What was measured:
# Assay in all cases: promoter activity interaction Z-score (Lux/OD deviation from empty-vector control); higher = stronger promoter induction by the compound
# [1] = test system: E. coli BW25113 acrABp lux reporter
# Summary of the method: (§1)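 Reporter strains of E. coli BW25113 grew at 37°C in 40 µl LB Lennox in 384-well plates. Readings of OD600 and luminescence were taken every 30 min over 12 h, integrated over 0–8 h (wild type) or 1–9 h (deletion strains), and wells below 10% of the median growth value were excluded. Scores are Z-transformed residuals of growth-normalised luminescence from a fit against a control.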
# [2] = test system: E. coli BW25113 marRABp lux reporter
# Summary of the method: as §1
# [3] = test system: E. coli BW25113 micFp lux reporter
# Summary of the method: as §1
# [4] = test system: E. coli BW25113 ompFp lux reporter
# Summary of the method: as §1
# [5] = test system: E. coli BW25113 robp lux reporter
# Summary of the method: as §1
# [6] = test system: E. coli BW25113 soxSp lux reporter
# Summary of the method: as §1
# [7] = test system: E. coli BW25113 tolCp lux reporter
# Summary of the method: as §1
# [8] = 24.6 µg/ml, genetic background: wild type
# [9] = 24.6 µg/ml, genetic background: ΔmarA
# [10] = 24.6 µg/ml, genetic background: Δrob
# [11] = 24.6 µg/ml, genetic background: ΔsoxS
# [12] = 49.3 µg/ml, genetic background: wild type
# [13] = 49.3 µg/ml, genetic background: ΔmarA
# [14] = 49.3 µg/ml, genetic background: Δrob
# [15] = 49.3 µg/ml, genetic background: ΔsoxS
# [16] = 98.6 µg/ml, genetic background: wild type
# [17] = 98.6 µg/ml, genetic background: ΔmarA
# [18] = 98.6 µg/ml, genetic background: Δrob
# [19] = 98.6 µg/ml, genetic background: ΔsoxS
# [20] = 197.1 µg/ml, genetic background: wild type
smiles,measurement,setting,value
CC[n+]1c(-c2ccccc2)c2cc(N)ccc2c2ccc(N)cc21 [Ethidiumbromide],promoter activity interaction Z-score,[1]; [8],0.326 ± 0.22
same,promoter activity interaction Z-score,[1]; [9],0.524 ± 0.7
same,promoter activity interaction Z-score,[1]; [10],0.354 ± 0.098
same,promoter activity interaction Z-score,[1]; [11],-0.0764 ± 0.31
same,promoter activity interaction Z-score,[1]; [12],0.808 ± 0.11
same,promoter activity interaction Z-score,[1]; [13],1.18 ± 0.92
same,promoter activity interaction Z-score,[1]; [14],0.756 ± 0.029
same,promoter activity interaction Z-score,[1]; [15],0.5305 ± 0.0051
same,promoter activity interaction Z-score,[1]; [16],1.2 ± 0.53
same,promoter activity interaction Z-score,[1]; [17],0.599 ± 1.3
same,promoter activity interaction Z-score,[1]; [18],0.819 ± 0.29
same,promoter activity interaction Z-score,[1]; [19],0.475 ± 0.05
same,promoter activity interaction Z-score,[2]; [8],0.958 ± 0.21
same,promoter activity interaction Z-score,[2]; [9],0.99 ± 0.055
same,promoter activity interaction Z-score,[2]; [10],0.804 ± 0.17
same,promoter activity interaction Z-score,[2]; [11],0.684 ± 0.19
same,promoter activity interaction Z-score,[2]; [12],1.32 ± 0.076
same,promoter activity interaction Z-score,[2]; [13],1.56 ± 0.57
same,promoter activity interaction Z-score,[2]; [14],1.1 ± 0.13
same,promoter activity interaction Z-score,[2]; [15],1.368 ± 0.0038
same,promoter activity interaction Z-score,[2]; [16],1.6 ± 0.43
same,promoter activity interaction Z-score,[2]; [17],1.57 ± 0.26
same,promoter activity interaction Z-score,[2]; [18],1.07 ± 0.073
same,promoter activity interaction Z-score,[2]; [19],1.15 ± 0.091
same,promoter activity interaction Z-score,[3]; [8],0.89 ± 0.25
same,promoter activity interaction Z-score,[3]; [9],0.0467 ± 0.069
same,promoter activity interaction Z-score,[3]; [10],0.437 ± 0.23
same,promoter activity interaction Z-score,[3]; [11],0.0133 ± 0.038
same,promoter activity interaction Z-score,[3]; [12],1.09 ± 0.86
same,promoter activity interaction Z-score,[3]; [13],0.0126 ± 0.13
same,promoter activity interaction Z-score,[3]; [14],0.436 ± 0.016
same,promoter activity interaction Z-score,[3]; [15],0.338 ± 0.11
same,promoter activity interaction Z-score,[3]; [16],0.763 ± 1.3
same,promoter activity interaction Z-score,[3]; [17],-0.124 ± 0.015
same,promoter activity interaction Z-score,[3]; [18],0.377 ± 0.036
same,promoter activity interaction Z-score,[3]; [19],-0.366 ± 0.13
same,promoter activity interaction Z-score,[3]; [20],1.24
same,promoter activity interaction Z-score,[4]; [8],0.291 ± 0.39
same,promoter activity interaction Z-score,[4]; [9],0.262 ± 0.15
same,promoter activity interaction Z-score,[4]; [10],0.428 ± 0.57
same,promoter activity interaction Z-score,[4]; [11],-0.386 ± 0.08
same,promoter activity interaction Z-score,[4]; [12],0.79 ± 0.52
same,promoter activity interaction Z-score,[4]; [13],0.776 ± 0.33
same,promoter activity interaction Z-score,[4]; [14],0.612 ± 0.19
same,promoter activity interaction Z-score,[4]; [15],0.772 ± 0.8
same,promoter activity interaction Z-score,[4]; [16],0.327 ± 1.1
same,promoter activity interaction Z-score,[4]; [17],0.808 ± 0.52
same,promoter activity interaction Z-score,[4]; [18],-0.58 ± 0.54
same,promoter activity interaction Z-score,[4]; [19],-0.257 ± 0.67
same,promoter activity interaction Z-score,[5]; [8],0.277 ± 0.67
same,promoter activity interaction Z-score,[5]; [9],0.595 ± 0.36
same,promoter activity interaction Z-score,[5]; [10],0.758 ± 0.77
same,promoter activity interaction Z-score,[5]; [11],1.25 ± 1.1
same,promoter activity interaction Z-score,[5]; [12],-0.152 ± 0.42
same,promoter activity interaction Z-score,[5]; [13],1.37 ± 0.033
same,promoter activity interaction Z-score,[5]; [14],-0.413 ± 0.32
same,promoter activity interaction Z-score,[5]; [15],0.804 ± 0.45
same,promoter activity interaction Z-score,[5]; [16],-0.356 ± 0.7
same,promoter activity interaction Z-score,[5]; [17],-0.204 ± 0.19
same,promoter activity interaction Z-score,[5]; [18],-1.46 ± 0.089
same,promoter activity interaction Z-score,[5]; [19],-0.959 ± 1.1
same,promoter activity interaction Z-score,[6]; [8],0.555 ± 0.028
same,promoter activity interaction Z-score,[6]; [9],0.911 ± 0.17
same,promoter activity interaction Z-score,[6]; [10],0.717 ± 0.25
same,promoter activity interaction Z-score,[6]; [11],1.38 ± 0.36
same,promoter activity interaction Z-score,[6]; [12],1.31 ± 0.084
same,promoter activity interaction Z-score,[6]; [13],1.5169 ± 0.00016
same,promoter activity interaction Z-score,[6]; [14],1.38 ± 0.24
same,promoter activity interaction Z-score,[6]; [15],2.47 ± 0.14
same,promoter activity interaction Z-score,[6]; [16],1.8 ± 0.019
same,promoter activity interaction Z-score,[6]; [17],2.07 ± 0.081
same,promoter activity interaction Z-score,[6]; [18],2.14 ± 0.22
same,promoter activity interaction Z-score,[6]; [19],3.77 ± 0.59
same,promoter activity interaction Z-score,[6]; [20],0.127 ± 0.036
same,promoter activity interaction Z-score,[7]; [8],-0.0407 ± 0.73
same,promoter activity interaction Z-score,[7]; [9],0.142 ± 0.75
same,promoter activity interaction Z-score,[7]; [10],-0.711 ± 0.15
same,promoter activity interaction Z-score,[7]; [11],0.75 ± 0.61
same,promoter activity interaction Z-score,[7]; [12],0.059 ± 0.45
same,promoter activity interaction Z-score,[7]; [13],0.836 ± 0.52
same,promoter activity interaction Z-score,[7]; [14],-0.973 ± 1
same,promoter activity interaction Z-score,[7]; [15],0.167 ± 0.58
same,promoter activity interaction Z-score,[7]; [16],0.025 ± 1.1
same,promoter activity interaction Z-score,[7]; [17],-0.192 ± 0.57
same,promoter activity interaction Z-score,[7]; [18],-0.394 ± 0.42
same,promoter activity interaction Z-score,[7]; [19],0.815 ± 0.81
same,promoter activity interaction Z-score,[7]; [20],-0.153 ± 0.69
same,promoter activity interaction Z-score,"[7]; 197.1 µg/ml, genetic background: ΔsoxS",-1.48 ± 0.4
